The results in this text go back to PubChem BioAssay AID504652 (National Center for Advancing Translational Sciences (NCATS), 2011).

Among all 360,000 compounds or so, about 11,000 (3.1%) were called active. What follows is part of a selection rich in actives, with near analogues and random picks from the rest. Values without a mark were called inactive. No stated cut-off is given here; in the data, active means activity change below about -30%; inactive means the rest.
On the % scale 0 is the no-effect control and ±100 the full control effect.

The target of the assay is D(1A) dopamine receptor (Homo sapiens) (UniProt P21728). In words: Antagonist of Human D 1 Dopamine Receptor: qHTS. Conditions: HEK293 TREx D1 cells, calcium flux, dopamine EC80; at 10 µM; stronger effect = lower value. The text has this: Dopamine receptors (DARs) are involved in the etiology and/or therapy of a number of neuropsychiatric and endocrine disorders. For instance, all receptor-based antiparkinsonian drugs work via stimulating the […] DAR subtype whereas all FDA-approved antipsychotic agents are antagonists of this receptor. […] There are three different types of allosteric modulators that we are seeking, two of which will stimulate or augment receptor signaling, allosteric agonists and potentiators, while the third, allosteric antagonists, will attenuate receptor signaling. The present primary screening assay measures compound antagonism after an EC80 addition of dopamine by tracking calcium flux in a […], inducible Hek293 Trex D1 cell line. NIH Chemical Genomics Center [NCGC] NIH Molecular Libraries Probe Centers Network [MLPCN] MLPCN Grant: NS064831-01 Assay Submitter (PI): David Sibley
D(1A) dopamine receptor (Homo sapiens), sequence (P21728 whole entry, looked up): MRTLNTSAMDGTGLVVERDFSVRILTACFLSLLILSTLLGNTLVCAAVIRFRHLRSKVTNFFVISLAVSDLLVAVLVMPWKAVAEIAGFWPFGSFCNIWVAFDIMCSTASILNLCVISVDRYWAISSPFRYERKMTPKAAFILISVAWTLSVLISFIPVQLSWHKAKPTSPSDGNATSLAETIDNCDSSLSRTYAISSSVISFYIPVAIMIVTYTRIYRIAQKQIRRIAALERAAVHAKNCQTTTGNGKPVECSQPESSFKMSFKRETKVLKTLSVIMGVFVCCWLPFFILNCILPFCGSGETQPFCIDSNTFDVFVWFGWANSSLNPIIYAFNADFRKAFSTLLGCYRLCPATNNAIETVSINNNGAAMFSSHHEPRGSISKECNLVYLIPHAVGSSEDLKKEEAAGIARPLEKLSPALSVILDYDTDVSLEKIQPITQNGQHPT
Freshly passaged cells are plated in 1536 well black, clear bottom plates at a density of 4000 cells/well in 3 ul of complete media containing 1x tetracycline inducer. After an overnight incubation at 30 C in 5% CO2, cells are loaded with 2 ul of the no wash Calcium Assay Kit (ABD Bioquest) and incubated at room temperature for 30 to 90 minutes. Agonist read: A 10 cycle (1 second/cycle) baseline measurement is taken and then the FDSS online 1536 pintool delivers 23 nl of compound library (as well as dopamine controls) to the plate. The plate is measured for kinetically at 1 cycle/sec for 180 seconds. Following the 180 second read, 1 ul of an EC80 (negative modulation assay) is delivered by an onboard pipette head. Measurements are taken kinetically for an additional 180 seconds.
On to `CCc1ccccc1NC(=O)Cc1ccc(NC(=O)N2CCCCc3ccccc32)cc1`, for which the activity change, negative = inhibition is -2.99%.

As to `CCOc1ccc(NC(=O)N(CCC(C)C)C(C)c2ccco2)cc1` (stereo not given), the activity change, negative = inhibition was -66.3% (active).

`Cc1c(C(=O)NCc2ccccc2Br)oc2ccc3c(c12)C(=O)CC(C)(C)O3`: the activity change, negative = inhibition is -29.9%.

With `O=C(OCCN=C1NS(=O)(=O)c2ccccc21)c1cccc([N+](=O)[O-])c1`, the activity change, negative = inhibition is -6.81%.

As to `CN(C)c1cc(-c2ccc(F)cc2)oc(=O)c1Cl`, the activity change, negative = inhibition is -37.9% (active).

`O=S(=O)(c1cccc(Cn2nnc(-c3ccc(F)cc3)n2)c1)N1CCOCC1`: the activity change, negative = inhibition was -46.2% (active).

For `Cc1ccsc1C1C(C#N)=C(N)OC2=C1C(=O)CC(C)(C)C2` (stereo not given), the activity change, negative = inhibition is -36.3% (active).

Regarding `COc1ccc(S(=O)(=O)NCC(c2ccc(N(C)C)cc2)N2CCCC2)cc1` (stereo not given), the activity change, negative = inhibition is -3.85%.

On to `CC1CN(C(=O)N2CCC(C(=O)NCc3cccs3)CC2)c2ccccc2O1` (stereo not given), for which the activity change, negative = inhibition is -3.92%.

Regarding `O=C(CC1Oc2ccc(Cl)cc2NC1=O)NCc1ccccc1` (stereo not given), the activity change, negative = inhibition is -13.4%.

In the case of `CCCCOc1ccc(NC(=O)c2cc3c(n(-c4ccc(Cl)cc4)c2=O)CCCC3=O)cc1`, the activity change, negative = inhibition was 1.15%.

Regarding `CCCN(CCC)S(=O)(=O)c1ccc(C(=O)Nc2sc3c(c2C(=O)OC)CCN(CC)C3)cc1`, the activity change, negative = inhibition is 27%.

For `CCN(C(=O)CN1C(=O)/C(=C/c2ccc(F)cc2)SC1=S)C1CCS(=O)(=O)C1` (stereo not given), the activity change, negative = inhibition is 6.56%.

`CCn1cc(CN2CCC(C(=O)Nc3cccc(-c4cccc(Cl)c4)c3)CC2)c(C)n1`: the activity change, negative = inhibition is -1.32%.

`Cc1ccc2c(c1)c1c(c(=O)n(-c3ccccc3)c(=O)n1CC(=O)c1ccc(Cl)cc1)n2C`: the activity change, negative = inhibition was -16%.

Turning to `C/C=C/c1ccc(OCC(=O)OCC(=O)Nc2c(C)nn(-c3ccccc3)c2C)c(OC)c1`, the activity change, negative = inhibition was -92.1% (active).

Consider `CC(=O)N1CCN(c2ccc(NCc3ccc(C(C)C)cc3)cc2)CC1`, for which the activity change, negative = inhibition is -50.6% (active).

As to `O=C(COc1ccc(Cl)cc1)N(Cc1ccco1)Cc1ccco1`, the activity change, negative = inhibition is -16.4%.

With `COc1ccc(Br)cc1C1CC(=O)Nc2c1c(C)nn2-c1nc(C)cc(C)n1` (stereo not given), the activity change, negative = inhibition was 5.29%.

Take `CCN(CC)c1ccc(NC(=O)CN2C(=O)c3cccnc3Oc3ccc(Cl)cc32)c(C)c1`: the activity change, negative = inhibition is -6.59%.

In the case of `Cc1cccc(OCC(=O)NCC(=O)N/N=C/c2ccc(N(C)C)cc2)c1`, the activity change, negative = inhibition is -31.7% (active).

Regarding `CSc1ccc(CCNC(=O)C2CCN(c3nnc(-n4cccc4)s3)CC2)cc1`, the activity change, negative = inhibition is 11.1%.

Regarding `COC(=O)c1ccccc1NC(=O)c1cnn(-c2ccc(F)cc2)c1-n1cccc1`, the activity change, negative = inhibition is 15%.

Consider `Cc1oc(C)c(C(=O)NCCCC(=O)O)c1C(=O)NCCCC(=O)O`, for which the activity change, negative = inhibition is 1.94%.

On to `COc1ccc(C(=O)c2oc3ccccc3c2NC(=O)COc2cccc(C)c2)cc1`, for which the activity change, negative = inhibition was -10.1%.

As for `C=CCOc1ccc(Cl)cc1CNCCCN1CCOCC1`, the activity change, negative = inhibition was -32.4% (active).

Regarding `O=C(CN1C(=O)COc2ccc(S(=O)(=O)N3CCCCCC3)cc21)N1CCN(c2cccc(C(F)(F)F)c2)CC1`, the activity change, negative = inhibition was -0.903%.

For the compound `CCN(CC)S(=O)(=O)c1ccc(C(=O)N=c2sc3cccc(OC)c3n2C)cc1`, the activity change, negative = inhibition was -7.05%.

As for `CCOc1ccccc1NC(=O)CCn1cnnn1`, the activity change, negative = inhibition is -17.8%.

With `CCOC(=O)c1ccc(NC(=O)CC2C(=O)N(c3ccccc3)C(=O)N2Cc2cccs2)cc1` (stereo not given), the activity change, negative = inhibition is -10.5%.

In the case of `COc1ccc(N2CCN(C(=O)c3ccc(N4CCCCS4(=O)=O)cc3)CC2)cc1`, the activity change, negative = inhibition was -28.7%.

Turning to `O=C(CC(c1cccs1)N1Cc2ccccc2C1=O)Nc1ccc(F)cc1F` (stereo not given), the activity change, negative = inhibition was 4.94%.

As for `S=C(NCc1ccco1)NCc1ccccc1Cl`, the activity change, negative = inhibition was -32.9% (active).

As for `O=c1onc(-c2c(F)cccc2F)n1-c1ccccc1Cl`, the activity change, negative = inhibition is -36.4% (active).

Consider `O=C(c1ccc(Cl)cc1)c1ccc(OCC(O)CN2CCCCC2)cc1` (stereo not given), for which the activity change, negative = inhibition is -13.7%.

Regarding `CCOc1ccc(CCNC(=O)c2c(C)oc3ncn(C)c(=O)c23)cc1`, the activity change, negative = inhibition is 3.92%.

Regarding `O=C(NCc1ccccc1)c1ccc(CNc2c(N3CCCC3)c(=O)c2=O)cc1`, the activity change, negative = inhibition was -9.38%.

On to `O=C(C1CCCO1)N1CCC(c2nc3ccccc3[nH]2)CC1` (stereo not given), for which the activity change, negative = inhibition is -12.2%.

Turning to `O=C(CCn1ccc2cc(S(=O)(=O)N3CCCC3)ccc21)NCc1cccc(Cl)c1`, the activity change, negative = inhibition is 11.5%.

For the compound `CCOC(=O)c1[nH]c(C)c(CCC(=O)NCc2ccccc2C)c1C`, the activity change, negative = inhibition is -16.9%.

Take `O=C(O)CC/C(=C\c1cc2c(cc1Br)OCO2)c1nc2ccccc2s1`: the activity change, negative = inhibition is -6.84%.

Turning to `Cc1oc2cc(Br)c(O)c(Br)c2c1C(=O)c1ccccc1`, the activity change, negative = inhibition is -4.24%.

Consider `COc1ccc(OCCNC(=O)c2cc(C3CC3)nc3c2cnn3C(C)C)cc1`, for which the activity change, negative = inhibition was -8.1%.

On to `CCOC(=O)Cn1c(=O)n(-c2ccccc2OC)c2nc(-c3cccc(F)c3)nc(C(N)=O)c21`, for which the activity change, negative = inhibition is -25%.

As for `COC(=O)CC1=NN(c2ccccc2)C(=O)C1`, the activity change, negative = inhibition was -33.1% (active).
